Assay outcomes from PubChem.
BAZ2B inh: blocks human BAZ2B; Potency, µM (highest dose often 114 µM), hits mostly inhibitors; AlphaScreen BAZ2B-H3K14Ac peptide displacement; AID 504333; 360,000 tested, 4.4% active; note: nearly all actives have a fitted effect of over 60% in size
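AlphaScreen displacement of biotin-H3(5-23)K14Ac peptide (50 nM final) from BAZ2B (50 nM final) in PBS pH 7.4, 0.01% Tween-20; complex preformed 30 min RT, then compounds (top 110 uM) 30 min RT, beads 20 min dark.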
HP1b chromo inh: blocks HP1-beta chromodomain binding to methylated histone tails. P83916. AlphaScreen HP1-beta / biotin-H3K9me3 peptide binding. Potency, µM (top dose mostly 114 µM), most hits filed as inhibitors. 390,000 tested, 0.56% active; note: nearly all actives have a fitted effect of over 70% in size
Target sequence (P83916 whole entry, looked up): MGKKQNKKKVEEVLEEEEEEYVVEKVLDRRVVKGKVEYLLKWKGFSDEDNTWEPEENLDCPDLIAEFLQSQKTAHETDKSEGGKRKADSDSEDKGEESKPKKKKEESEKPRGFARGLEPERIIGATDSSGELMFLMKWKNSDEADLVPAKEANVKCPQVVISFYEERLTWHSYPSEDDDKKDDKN
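AlphaScreen: HP1-beta (50 nM) preformed 30 min with biotin-H3(1-18)K9me3 peptide (50 nM) in PBS pH 7.4, 0.01% Tween-20. Compound added for 30 min at RT, then streptavidin donor/nickel chelate acceptor beads (10 ug/mL) for 30 min.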
PLK1 PBD inh: blocks phosphopeptide binding to human PLK1 polo-box domain; P53350; 360,000 tested, 2.8% active; Plk1 PBD binding of FITC phosphopeptide, fluorescence polarization; Potency, µM, most hits filed as inhibitors; note: series mostly up to about 57 µM; nearly all actives have a fitted effect of over 65% in size
G9a block: inhibitors of human histone lysine methyltransferase G9a; AID 504332; Q96KQ7; G9a H3K9 monomethylation, AlphaScreen, 2 h; 350,000 tested, 8.8% active; Potency, µM (titrated, usually from 102 µM), most hits filed as inhibitors; note: nearly all actives have a fitted effect of over 75% in size
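Methyltransferase reactions run at room temperature for 2 h (20 nM enzyme, 500 nM biotin-H3K9 peptide, 20 uM SAM) after a 15 min compound preincubation; product detected by AlphaScreen beads and anti-H3K9me1 antibody.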
VDR inhibitor: vitamin D3 receptor (human) inhibition; Potency, µM, usual class: inhibitors; AID 504847; 400,000 tested, 0.93% active; VDR-SRC2-3 peptide fluorescence polarization, 2 h
Target sequence (P11473 whole entry, looked up): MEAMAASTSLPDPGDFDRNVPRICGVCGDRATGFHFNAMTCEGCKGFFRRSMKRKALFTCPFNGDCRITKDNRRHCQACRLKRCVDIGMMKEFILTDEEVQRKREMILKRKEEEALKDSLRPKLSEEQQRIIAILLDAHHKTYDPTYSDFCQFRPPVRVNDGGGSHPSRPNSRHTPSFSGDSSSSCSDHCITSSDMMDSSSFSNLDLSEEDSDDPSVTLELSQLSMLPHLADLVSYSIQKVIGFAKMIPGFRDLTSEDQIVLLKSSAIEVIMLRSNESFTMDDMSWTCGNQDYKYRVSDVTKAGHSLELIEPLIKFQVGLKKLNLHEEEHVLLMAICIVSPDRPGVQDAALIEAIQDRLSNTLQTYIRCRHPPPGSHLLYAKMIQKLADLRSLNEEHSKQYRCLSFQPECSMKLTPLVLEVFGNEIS
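The screen uses fluorescence polarization to detect compounds that interfere with recruitment of the SRC2-3 coactivator peptide to VDR; plates are read after 2 h at room temperature.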
JMJD2A Tudor: inhibitors of human JMJD2A Tudor domain; O75164; AlphaScreen JMJD2A-Tudor / H3K4me3 peptide binding; Potency, µM (top dose mostly 114 µM), usual class: inhibitors; 390,000 tested, 4.4% active; AID 504339; note: nearly all actives have a fitted effect of over 50% in size
Numbers stand for hits; i = inactive; ? = inconclusive; nt = no result given; ! = not active in a repeat; [ ] = another dose, or the depositor's remark. Only some compounds are listed: those with a hit (about 11% of all), similar ones and a draw of the others. Calls come from the whole dose curve; as a rule, active = well fitted curve in the direction sought with a large enough effect; inconclusive = small, poorly fitted or top-dose-only effect, or another doubt; inactive = no such curve, though single readings can be large; an effect the other way counts as inactive or inconclusive.

SMILES | BAZ2B inh | HP1b chromo inh | PLK1 PBD inh | G9a block | VDR inhibitor | JMJD2A Tudor
O=c1c2cn[nH]c2[nH]c(=S)n1-c1ccccc1F | ? | i | i | 8.9µM | i | ?
Cc1ccc(S(=O)(=O)Nc2nc(-c3ccccc3)cs2)cc1 | ? | i | ? | ? | i | i
CCc1nnc(NS(=O)(=O)c2ccc(NC(=S)NC(=O)c3ccc(F)cc3)cc2)s1 | ? | i | i | i | ? | i
COc1ccc(S(=O)(=O)N2CCC(C(=O)Oc3cccc(C)c3)CC2)cc1OC | i | i | i | i | i | i
COc1ccc(/C(C)=N/NC(=S)Nc2cc(C)ccc2C)cc1 | ? | i | i | 35.5µM | i | ?
COc1ccc(O[C@H]2C=C[C@@H](c3ccccc3)O[C@@H]2COC(=O)CC/C(C)=N/OC[C@@H](O)COCc2ccco2)cc1 | i | nt | nt | ? | nt | nt
CCCCn1c(=O)c2ccccc2n2c(=S)[nH]nc12 | ? | i | 27µM | 1.3µM | i | 3.5µM
O=C(NC(=S)N1CCN(C/C=C/c2ccccc2)CC1)c1c(F)cccc1F | i | i | i | ? | i | i
CCN(C(=O)CN1C(=O)NC2(CCc3ccccc32)C1=O)C1CCCCC1 (configuration not stated) | i | i | i | 44.7µM | i | i
CCN(CC)CCC(c1ccc(N(C)C)cc1)c1c(OC)cc(OC)c2c(-c3ccccc3)cc(=O)oc12 (configuration not stated) | 31.6µM | ? | i | ? | i | 22.4µM
C=CCn1c(-c2ccco2)n[nH]c1=S | i | i | i | ? | i | 10µM
c1ccc(COc2ccc(OCCn3cncn3)cc2)cc1 | i | i | i | i | i | i
CCN(CC)c1ccc(/C=N/N2CCN(Cc3ccccc3Cl)CC2)cc1 | 7.1µM | ? | i | 8.9µM | i | 18µM
Cc1ccc(S(=O)(=O)N(CCC(=O)O)c2ccccc2)cc1 | i | i | i | 56µM | i | i
CC[n+]1c(/C=C/Nc2ccccc2)oc2ccc(OC)cc21 | i | i | i | ? | i | i
CN1CCC(N(C)C(=O)/C=C/c2cn(-c3ccccc3)nc2-c2cccs2)CC1 | i | i | i | i | i | ?
Cn1c(NCCN(CCO)CCCc2ccc([N+](=O)[O-])cc2)cc(=O)n(C)c1=O | nt | i | i | ? | 50µM! | i
COc1ccccc1NC(=O)COC(=O)CCC(=O)c1cccs1 | i | i | i | i | i | i
N#CCCCN1C(=O)C(=C(C#N)C#N)c2ccccc21 | i | i | 5.3µM | ? | ? | i
CCCOc1ccc(-c2cccc(NS(=O)(=O)c3cc(OC)ccc3OC)c2)nn1 | i | i | nt | 7.9µM | i | i
Cc1cc(C)c(S(=O)(=O)Nc2nnc(C3CCCCC3)s2)c(C)c1 | i | i | ? | 70.8µM | i | i
CCC(CC)C(=O)Nc1c(C(=O)N2CCN(c3ccccc3)CC2)oc2ccccc12 | i | i | i | i | i | i
Cc1nn(C(C)c2n[nH]c(=S)n2-c2cccc(Cl)c2)c(C)c1[N+](=O)[O-] (configuration not stated) | i | i | i | 3.55µM | i | ?
COCCNC(=S)N1CCN(c2nc(-c3ccc(F)cc3)cs2)CC1 | ? | i | i | 50µM | i | i
CCC(=O)N=c1sc2c(C)cc(C)cc2n1CC(=O)OC | i | i | i | i | i | i
SMILES | BAZ2B inh | HP1b chromo inh | PLK1 PBD inh | G9a block | VDR inhibitor | JMJD2A Tudor
COc1ccc2nc(N)sc2c1 | i | i | i | i[12.7 µM] | i | i
O=C(Nc1ccccc1C(F)(F)F)c1ncoc1-c1ccco1 | i | i | nt | i | i | i
Cc1ccccc1CC(=O)Nc1cccnc1 | i | i | i | i | i | i
O=C(/C=C/c1ccc(Br)o1)NC(c1ccccc1)c1ccccc1 | i | ? | ? | 18µM | ? | ?
Cc1ccc(CNC(=O)CS(=O)(=O)c2cn(CC(=O)N3CCOCC3)c3ccccc23)cc1 | i | i | i | 25µM | i | i
CCOC(=O)c1sc2nccc(N(C)C)c2c1N=CNOC | i | i | 15µM | i | ? | 25.1µM
Cc1nc(NC(=O)c2ccccc2)sc1-c1csc(N)n1 | ? | i | i | 8.91µM | i | ?
Cn1nnnc1Sc1ncnc2scc(-c3cccs3)c12 | 10µM | ? | nt | i[0.501 µM] | ? | 25µM
O=S(=O)(c1ccc2c(c1)OCCO2)N1CCN(S(=O)(=O)c2ccc(Cl)cc2F)CC1 | nt | nt | nt | nt | nt | i
CCC(C)N(CCNC(=O)CC1Oc2ccccc2NC1=O)C1CCCCC1 (configuration not stated) | i | i | i | 50.1µM | i | i
CC(=O)Nc1ccc(NC(=O)C2CCC(N3C(=O)C4C5C=CC(C6CC56)C4C3=O)CC2)cc1 (configuration not stated) | i | i | i | i | 20µM | i
Cc1cccc(/C=N/n2c(-c3ccccn3)n[nH]c2=S)c1 | 11.2µM | nt | nt | 1.41µM | nt | nt
CCCCOC(=O)c1ccc(Nc2ncnc3c2cnn3-c2cccc(C)c2)cc1 | i | i | nt | i | i | i
Cn1c(=O)c(-c2ccc(Cl)cc2)nc2cnc(N3CCOCC3)nc21 | nt | nt | nt | i[0.501 µM] | i | nt
COc1cc(NS(C)(=O)=O)ccc1Nc1c2ccccc2nc2ccccc12 | ? | i | i | 12µM | ? | ?
CCOc1ccc(N/C=C/C(=O)c2ccccc2)c([N+](=O)[O-])c1 | ? | ? | i | 8.91µM | i | ?
O=S(CCc1ccncc1)Cc1ccccc1 (configuration not stated) | i | i | i | i | i | i
COc1cccc(/C=C2\SC(=S)N(CCCC(=O)N3CCCCC3CCO)C2=O)c1 (configuration not stated) | 25µM | i | i | ? | ? | 20µM
O=C(CNc1cc(S(=O)(=O)N2CCOCC2)ccc1N1CCCC1)Nc1ccc(Cl)cc1F | nt | nt | i | nt | nt | nt
CNS(=O)(=O)c1cn(CC(=O)N2CCN(c3cccc(C)c3C)CC2)cc1S(=O)(=O)NC | i | i | nt | i | i | i
CNC(=S)NCc1ccc2[nH]c3c(c2c1)CCCC3 | 45µM | i | i | 40µM | i | i
O=C(CSc1nnc(-c2ccc(Br)o2)n1Cc1ccccc1)c1ccccc1F | ? | i | i | 4.5µM | i | ?
CCOc1ccc(/C(O)=C2/C(=O)C(=O)N(c3ccccn3)C2c2ccc(F)cc2)c(C)c1 (configuration not stated) | i | i | i | 28.2µM | i | ?
CCCC(=O)Nc1ccc(N2CCOCC2)cc1 | i | i | i | i[12.7 µM] | i | i[11.4 µM]
CC(Sc1nc(N)cc(=O)[nH]1)C(=O)NNC(=O)c1cccc(Cl)c1 (configuration not stated) | i | i | i | i | i | i
